# Measurements from PubChem BioAssay (NCATS).
# Records with an inconclusive call do not appear. A call without a number means that no potency is given here. Unmarked numbers belong to inactive results. Active and inactive are the calls of the source. Calls come from the whole dose curve; as a rule, active = well fitted curve in the direction sought with a large enough effect; inconclusive = small, poorly fitted or top-dose-only effect, or another doubt; inactive = no such curve, though single readings can be large; an effect the other way counts as inactive or inconclusive.
# Key:
# [1] = P-glycoprotein substrates identified in KB-3-1 adenocarcinoma cell line, qHTS therapeutic library screen (AID 1346986); note: nearly all actives have a fitted effect of over 60% in size
# In short: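 KB-3-1 parental and colchicine-selected P-gp-overexpressing KB-8-5-11 cells (colchicine omitted during assay), 500 cells/well, dosed in dose-response for 72 h at 37 °C; CellTiter-Glo luminescence. Cytotoxic: curve class -1.1 to -2.4, max response >50%, AC50 < 10 uM.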
# [2] = P-glycoprotein substrates identified in KB-8-5-11 adenocarcinoma cell line, qHTS therapeutic library screen (AID 1346987); note: nearly all actives have a fitted effect of over 65% in size; for activity change, negative = cytotoxicity: series mostly up to about 44 µM
# In short: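 KB-8-5-11, a colchicine-selected P-gp-overexpressing KB-3-1 subline, was grown without colchicine for the assay. Cells were seeded at 500 cells/well, dosed in concentration-response and incubated 72 h at 37 degree C, 5% CO2. Viability was read by CellTiter-Glo luminescence.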
smiles,measurement,setting,value
CC(C)(O)C(O)C(=O)OCc1ccc(O[C@@H]2O[C@H](CO)[C@@H](O)[C@H](O)[C@H]2O)cc1 (some centres not stated),Potency,[1],inactive
same,Potency,[2],inactive
COC(=O)C1=COC(OC2OC(CO)C(O)C(O)C2O)C2C(C)C(OC(C)=O)C(OC(=O)c3ccccc3)C12 (configuration not stated),Potency,[1],inactive
same,Potency,[2],inactive
CC1CCC2C(C)(C)[C@H](O)CC[C@]2(C)C12Cc1c(O)cc3c(c1O2)CN(C(CCC(=O)O)C(=O)O)C3=O (some centres not stated),Potency,[1],inactive
same,Potency,[2],inactive
C=Cc1cc2oc(-c3ccc(O)c(F)c3)nc2cc1O,Potency,[1],inactive
same,Potency,[2],inactive
CCN1CCN(C(=O)N[C@@H](C(=O)N[C@@H]2C(=O)N3[C@@H]2SC(C)(C)[C@@H]3C(=O)O)c2ccccc2)C(=O)C1=O,Potency,[1],inactive
same,Potency,[2],inactive
C/C=C(/C)C(=O)OC1CC(C)(C)CC2C3=CCC4C5(C)CCC(OC6OC(C)C(OC7OC(C(=O)O)C(O)C(OC8OC(CO)C(O)C(O)C8OC8OC(CO)C(O)C(O)C8O)C7O)C(O)C6O)C(C)(C)C5CCC4(C)C3(C)C(OC(=O)/C=C/C=C/C=C/CCC)C(OC(C)=O)C12CO (configuration not stated),outcome,[1],inactive [at 9.29 µM]
same,outcome,[2],inactive [at 9.29 µM]
CC(CCc1ccc(O)cc1)O[C@@H]1O[C@H](CO[C@@H]2OC(CO)[C@H](O)[C@H]2O)[C@@H](O)[C@H](O)[C@H]1O (some centres not stated),Potency,[1],inactive
same,Potency,[2],inactive
C=CCc1ccc(O[C@@H]2O[C@H](CO)[C@@H](O)[C@H](O)[C@H]2O)c(O[C@@H]2O[C@H](CO)[C@@H](O)[C@H](O)[C@H]2O)c1,Potency,[1],inactive
same,Potency,[2],inactive
CC(=O)OC1CC(=O)C2(C)C3CC4=C(OC(C)CC4=O)OC3(C)CCC2C1(C)C (configuration not stated),Potency,[1],inactive
same,Potency,[2],inactive
CC(C)=CCC/C(C)=C/CO[C@@H]1O[C@H](CO[C@@H]2O[C@@H](CO)[C@H](O)[C@H]2O)[C@@H](O)[C@H](O)[C@H]1O,Potency,[1],inactive
same,Potency,[2],inactive
CCC(=O)OCC(=O)[C@@]1(OC(=O)CC)[C@@H](C)C[C@H]2[C@@H]3CCC4=CC(=O)C=C[C@]4(C)[C@@]3(F)[C@@H](O)C[C@@]21C,Potency,[1],inactive
same,Potency,[2],inactive
COCCCc1sc(-c2ccccc2)nc1C(=O)Nc1ccccc1-c1nc2cc(CN3CCCC3)cnc2s1,Potency,[1],inactive
same,Potency,[2],inactive
COc1ccc(OC)c(C2C(C#N)=C(N)Oc3n[nH]c(-c4ccc5ccccc5c4)c32)c1 (configuration not stated),Potency,[1],inactive
same,Potency,[2],inactive
CC1(C)CCC2(C(=O)O)C(O)CC3(C)C(=CCC4C5(C)CCC(OC6OC(CO)C(O)C(O)C6OC6OC(CO)C(O)C(O)C6OC6OCC(O)(CO)C6O)C(C)(C)C5CCC43C)C2C1 (configuration not stated),outcome,[1],inactive [at 9.29 µM]
same,outcome,[2],inactive [at 9.29 µM]
C=CC(C)(O)CC/C=C(\C)C(=O)O[C@@H]1[C@@H](O)[C@H](OC(C)(C=C)CC/C=C(\C)C(=O)O[C@@H]2O[C@H](CO)[C@@H](O)[C@H](O)[C@H]2O)O[C@H](CO)[C@H]1OC(=O)/C(C)=C/CCC(C)(O)C=C (some centres not stated),outcome,[1],inactive [at 9.29 µM]
same,"activity change, negative = cytotoxicity",[2],2.84% [at 9.29 µM]
CC1=CC(=O)C2C(C)(C)CCC[C@]2(C)[C@H]1CC[C@H](C)CC(=O)O (some centres not stated),Potency,[1],inactive
same,Potency,[2],inactive
CC1OC(O[C@@H]2[C@H](O)[C@@H](OC3OC(CO)C(O)C(O)C3O)[C@H](OC(=O)[C@]34CCC(C)(C)C[C@H]3C3=CCC5[C@@]6(C)CC[C@H](O[C@@H]7O[C@H](C(=O)O)[C@@H](O)[C@H](O[C@@H]8OC[C@@H](O)[C@H](O)[C@H]8O)[C@H]7O[C@@H]7O[C@H](CO)[C@H](O)[C@H](O)[C@H]7O)[C@@](C)(C=O)C6CC[C@@]5(C)[C@]3(C)C[C@H]4O)O[C@@H]2C)C(O)C(O)C1OC1OCC(O)C(O)C1O (some centres not stated),outcome,[1],inactive [at 5.11 µM]
same,outcome,[2],inactive [at 5.11 µM]
C=C1[C@H](OC(C)=O)[C@H]2[C@@H](OC(C)=O)C(C)C[C@]2(OC(C)=O)C(=O)[C@H](C)/C=C/C(C)(C)C(=O)[C@H](OC(=O)C(C)C)[C@H]1OC(C)=O (some centres not stated),Potency,[1],inactive
same,Potency,[2],inactive
COc1cc(C(=O)OC[C@H]2O[C@@H](OC(C)(C)C(=O)O)[C@H](O)[C@@H](O)[C@@H]2O)cc(OC)c1O,Potency,[1],inactive
same,Potency,[2],inactive
C=C1CC2C3(C)C(O)CC(=O)C(C)(C)C3C(O)C(OC(C)=O)C2(C)C2C(=O)OC(C)(C(=O)OC)C(=O)C12C (configuration not stated),Potency,[1],inactive
same,Potency,[2],inactive
C/C=C/C=C/C(O)=C1/C(=O)[C@]2(C)C(=O)[C@@](C)(O)[C@H]1[C@H]([C@@]1(C)OC(=O)C(C)=C1O)[C@H]2C(=O)CC/C=C/C,Potency,[1],inactive
same,Potency,[2],inactive
COc1ccc2c(c1)N1C(=O)C[C@@]34C=CC[N@+]5([O-])CC[C@H]2[C@H](CC3)[C@@]145,Potency,[1],inactive
same,Potency,[2],inactive
CC(=O)/C=C/C1(O)C(C)(C)CC(O)CC1(C)O (configuration not stated),Potency,[1],inactive
same,Potency,[2],inactive
CC(=O)O[C@H]1C[C@@H](O)C(C)(C)C2C[C@@H](OC(C)=O)[C@]3(C)C(CC[C@@]4(C)[C@H](c5ccoc5)OC(=O)[C@H]5O[C@]543)[C@]21C (some centres not stated),Potency,[1],inactive
same,Potency,[2],inactive
C=C1CC23CC1CCC2C12OC(=O)C(C)(C(O)C(O)C1O)C2C3C(=O)O (configuration not stated),Potency,[1],inactive
same,Potency,[2],inactive
CC1CC(=O)C2=C(O1)OC1(C)CCC3C(C)(C)C4OC4C(=O)C3(C)C1C2 (configuration not stated),Potency,[1],inactive
same,Potency,[2],inactive
